According to PubChem BioAssay AID624167 (Sanford-Burnham Center for Chemical Genomics, 2012):

Assay: Peg3 promoter luciferase inhibitors, potency, dose response, cell-based, HeLa, CREF/GAPDH counter-screen panel (AID 624167)
Conditions: CREF/GAPDH counter-screens; run 1, dose range 1, at 100 µM (top of the series)

Row | Structure (SMILES) | inhibition [%]
1 | OCCCNc1nccc(-c2cc(Nc3cccc(Cl)c3)ncn2)n1 | 34.2
2 | CCCCCCN1C=C/C(=C\C=C(C#N)C#N)c2ccccc21 | 50.3
3 | O=C(CCSc1nc2ccccc2s1)N/N=C/c1c(O)ccc2ccccc12 | -10.4
4 | CS(=O)(=O)c1ccc(-c2cn3cc(C(=O)O)ccc3n2)cc1 | 67.7
5 | Oc1[nH]c2ccc(Br)cc2c1N=NC(=S)N1CCOCC1 | 75.3
6 | Cc1cccc(OCC(=O)NCC(=O)N/N=C/c2cc(Br)cc(Br)c2O)c1 | 67.3
7 | CC(=O)NC(c1ccc(Cl)cc1)c1ccc2cccnc2c1O (configuration not stated) | 69.3
8 | COC(=O)C1C=CC(OC2OC(COC(C)=O)C(OC(C)=O)C(OC(C)=O)C2OC(C)=O)n2c(=O)n(-c3ccccc3)c(=O)n21 (configuration not stated) | 94.9
9 | CC(=O)NC(c1ccc(Cl)cc1Cl)c1ccc2cccnc2c1O (configuration not stated) | 55.7
10 | O=C(N/N=C\c1c(O)ccc2ccccc12)c1ccc(Cn2cccn2)o1 | 34.1
11 | CCCCCCCNC(=O)C1(CC2CC(c3cccc(Br)c3)=NO2)CCNCC1 (configuration not stated) | 95
12 | Cc1oc(-c2ccc3c(c2)OCCO3)cc1C(=O)O | 98.6
13 | COc1cc(CNCCCN2CCOCC2)cc(Br)c1OCc1ccc(Cl)cc1 | 99.6
14 | COc1ccc(-n2c(O)c(/C=N/Nc3nc(C)cc(C)n3)c3ccccc3c2=O)cc1OC | -8.04
15 | O=C(N/N=C/c1sc(N2CCOCC2)nc1-c1ccccc1)c1cccc(S(=O)(=O)N2CCCC2)c1 | 52
16 | O=c1c2ccccc2sc2nc(CCl)nn12 | 100
17 | COc1cc(C(=O)N/N=C(\c2ccccc2)c2ccccn2)cc(OC)c1OC | 20
